According to PubChem BioAssay (NCI):
About 83,000 compounds went through this panel and 20% of them were active in at least one assay; those are over-represented in the sample as a whole.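 Step 1: grow cells in 96-well plates. Step 2: add test compound at a single concentration. Step 3: incubate 48 h. Step 4: record percent growth.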 A number with no mark means an inactive call. The source made the active and inactive calls. The calls were made as follows: active = growth percent below 10; inactive = the rest.

Key:
Assay in all cases: NCI-60 one-dose screen, 48 h (100 = growth as untreated, 0 = no growth, -100 = all killed)
Details in all cases: 10 µM unless noted
[1] = test system: NCI-H23 lung
[2] = test system: NCI-H226 lung
[3] = test system: NCI-H322M lung
[4] = test system: HOP-62 NSCLC
[5] = test system: NCI-H460 lung
[6] = test system: HOP-92 NSCLC
[7] = test system: NCI-H522 lung
[8] = test system: A549/ATCC NSCLC
[9] = test system: 786-0 renal
[10] = test system: COLO 205 colon
[11] = test system: DU-145 prostate
[12] = test system: K-562 leukemia
[13] = test system: MALME-3M melanoma
[14] = test system: MDA-MB-231 breast
[15] = test system: RXF 393 renal
[16] = test system: SF-268 CNS
[17] = test system: SF-295 CNS
[18] = test system: SF-539 CNS
[19] = test system: UACC-257 melanoma
[20] = test system: M14 melanoma

Row | Structure (SMILES) | growth [1] | growth [2] | growth [3] | growth [4] | growth [5] | growth [6] | growth [7] | growth [8] | growth [9] | growth [10] | growth [11] | growth [12] | growth [13] | growth [14] | growth [15] | growth [16] | growth [17] | growth [18] | growth [19] | growth [20]
1 | O=S(=O)(Nc1cc(Cl)ccc1Cl)c1ccc(-c2cnc(C3CC3)o2)cc1 | 52.8% | 40.3% | 59.4% | 39.8% | 24.8% | 40.4% | 0.738% (active) | 45.2% | 33% | 43.5% | 70.8% | 12% | 55.7% | 65.2% | 44.8% | 49.7% | 24.8% | 25.1% | 50.6% | 29.1%
2 | COc1ccc(C(O)c2cc3c(N)c(C(=O)Nc4cccc(Br)c4)sc3nc2C)cc1 (stereo not given) | 21.9% | 3.81% (active) | 45.9% | 24.3% | 0.823% (active) | 24.7% | 9.45% (active) | 11.2% | 15.3% | -25% (active) | 3.17% (active) | 9.61% (active) | 31.8% | 2.61% (active) | 28.2% | 6.77% (active) | 8.77% (active) | -19.9% (active) | 45.7% | 11.5%
3 | O=C(Nc1ccccc1)Nc1ncnc2c1ncn2-c1ccc(Cl)cc1 | 88.5% | 65% | 79.3% | 75.4% | 46.3% | 97.3% | 85.4% | 83.7% | 46.9% | 86.8% | 96.3% | 99.6% | 71.9% | 80.8% | 91.7% | 97.1% | 76.4% | 107% | 109% | 98.9%
4 | O=C1C(Cl)=C(NCCCCCCNC2=C(Cl)C(=O)c3ccccc3C2=O)C(=O)c2ccccc21 | 61.8% | 102% | 92.2% | 112% | 94.8% | 86.2% | 90.7% | 102% | 114% | 86.2% | 104% | 69.7% | 88.8% | 78.2% | 123% | 98.2% | 114% | 115% | 75% | 87.9%
5 | O=c1c2ccccc2n2cnc3ccc(Cl)c1c32 | 86.2% | 93.9% | 90.2% | 93.1% | 58.5% | 102% | 65.4% | 67.8% | 73.3% | 91.8% | 62.8% | 97.2% | 90.7% | 90.7% | 69.8% | 86.9% | 85.9% | 88.4% | 95.7% | 83.9%
6 | CN(C)c1ccc(-c2c(C#N)c(N)nn2C(=O)c2ccc(NC(=O)c3ccccn3)cc2)cc1 | 96.5% | 98.2% | 96.7% | 94.3% | 94.2% | 94.9% | 91.4% | 96.1% | 96% | 104% | 102% | 66.9% | 110% | 108% | 117% | 94.1% | 99% | 92% | 112% | 84.1%
7 | CCOC(=O)c1cc(C)n(-c2ccc(C(=O)O)cc2)c1C | 89.4% | 98.6% | 114% | 88.1% | 44.1% | 100% | 65.8% | 91.4% | 101% | 89.8% | 7.16% (active) | 116% | 130% | 80% | 80.8% | 92.3% | 90.7% | 105% | 96.5% | 89.7%
8 | Nc1nc(N)c(-c2ccc(Cl)c(Cl)c2)c(CBr)n1 | 78.3% | 93.3% | 78.4% | 102% | 25.7% | 99% | 9.79% (active) | 27% | 52% | 76.6% | 83.2% | 36.8% | 89% | 82.2% | 90.6% | 94% | 55.7% | 65.4% | 68.5% | 50.5%
9 | Cc1ccc(-c2nc(N3CCCNCC3)c3oc(-c4ccccc4)nc3n2)cc1 | 9.93% (active) | 93.1% | -70.4% (active) | -55.3% (active) | -67.9% (active) | -27.1% (active) | -74.6% (active) | -87.8% (active) | -89.8% (active) | -80.9% (active) | -15.2% (active) | -63.6% (active) | -92.4% (active) | -91.7% (active) | -74.3% (active) | -42.9% (active) | -89.6% (active) | -91.4% (active) | -82.2% (active) | -94.7% (active)
10 | COc1ccc(CN2c3ccccc3Sc3ccccc32)cc1F | 30.7% | 45.6% | 43% | 20.4% | 5.41% (active) | 50.4% | 4.53% (active) | 21.9% | 22.5% | -32.9% (active) | 14.1% | 11% | 32.6% | 24.1% | 7.16% (active) | 38.8% | 12.4% | -6.34% (active) | 54.8% | -3.27% (active)
11 | O=CN1N=C(c2cccc(Nc3ccnc4cc(Cl)ccc34)c2)CC1c1ccccc1 (stereo not given) | 4.34% (active) | 38.3% | 71.8% | 37.2% | 7.29% (active) | 18.9% | -25.8% (active) | 21.3% | 18.9% | -40.9% (active) | 6.74% (active) | 18.3% | 53.2% | 7.27% (active) | -5.98% (active) | 36.9% | 2.56% (active) | -7.47% (active) | 66.9% | 23.6%
12 | CCCC/C(CC)=N\NS(=O)(=O)c1ccc([N+](=O)[O-])cc1 | 95.9% | 93.4% | 109% | 96.7% | 105% | 91.6% | 90.9% | 89.1% | 103% | 105% | 97.2% | 95% | 101% | 96.2% | 110% | 100% | 108% | 101% | 88.7% | 101%
13 | NS(=O)(=O)c1ccc(N=Nc2c(O)n(Cc3ccccc3)c3ccc(Cl)cc23)cc1 | 91.2% | 34.1% | 84% | 64.3% | 64.9% | 97.8% | 69.1% | 82.9% | 48% | 94.3% | 87.3% | 82.4% | 70.5% | 75.9% | 45.5% | 65.2% | 93.7% | 61.5% | 92.1% | 88.1%
14 | COc1cc2c(cc1OCCCN1CCN(CCCOc3cc4c(cc3OC)C(=O)N3CC(F)(F)C[C@H]3C=N4)CC1)N=C[C@@H]1CC(F)(F)CN1C2=O | 54% | 95.5% | 97.9% | 97.4% | 27% | 10.8% | -14.3% (active) | 94.4% | 86.2% | 43.1% | 16.3% | 36.5% | 89% | 85.3% | 86.2% | 14.6% | 30.6% | 51% | 85.3% | 70.2%
15 | CCOC(=O)Cc1cnc(N/N=C(\C)c2cc3ccccc3o2)s1 | 86.5% | 80.5% | 93.6% | 68% | 94.4% | 86.9% | 42% | 91.5% | 97.3% | 108% | 113% | 98.5% | 91.8% | 91.4% | 107% | 98.8% | 104% | 107% | 98.2% | 98.2%
